Test results reported in article PMC6919601, “Identification of Plasmodium dipeptidyl aminopeptidase allosteric inhibitors by high throughput screening” (PLoS ONE, 2019).
Among all 110,000 compounds or so, about 230 (0.21%) showed an effect of 50% or more. The list comes from a sample in which strong results are over-represented; it also holds similar structures and randomly drawn compounds.

Target: DPAP1 (Plasmodium falciparum, UniProt Q8IIJ9)
Experiment: primary screen, percent inhibition; read by cleavage of a fluorogenic dipeptide substrate; higher = more effect of the substance
Design: species or system P. falciparum D10 trophozoite lysates; single well
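Further: 30 min substrate incubation versus DMSO and 10 µM JCP410 controls.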

DPAP1, sequence (Q8IIJ9 whole entry, looked up): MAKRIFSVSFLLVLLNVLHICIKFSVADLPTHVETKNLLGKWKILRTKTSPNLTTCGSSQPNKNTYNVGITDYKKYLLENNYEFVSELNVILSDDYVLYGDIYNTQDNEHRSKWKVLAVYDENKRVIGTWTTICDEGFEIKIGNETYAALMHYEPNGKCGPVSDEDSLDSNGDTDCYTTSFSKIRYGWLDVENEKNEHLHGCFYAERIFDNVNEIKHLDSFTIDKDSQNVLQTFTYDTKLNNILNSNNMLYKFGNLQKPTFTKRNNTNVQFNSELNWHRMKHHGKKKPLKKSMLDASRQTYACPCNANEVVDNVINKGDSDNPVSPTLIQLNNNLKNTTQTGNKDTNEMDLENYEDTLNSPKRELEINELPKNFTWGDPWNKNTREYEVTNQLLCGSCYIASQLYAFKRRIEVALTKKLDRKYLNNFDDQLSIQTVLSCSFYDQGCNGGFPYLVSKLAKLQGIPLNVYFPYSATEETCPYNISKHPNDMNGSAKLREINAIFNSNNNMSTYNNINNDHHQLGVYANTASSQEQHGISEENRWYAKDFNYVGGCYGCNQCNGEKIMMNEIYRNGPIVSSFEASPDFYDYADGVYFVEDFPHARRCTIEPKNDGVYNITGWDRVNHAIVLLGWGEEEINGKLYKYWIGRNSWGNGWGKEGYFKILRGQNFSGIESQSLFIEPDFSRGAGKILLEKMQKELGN

SMILES | % Inhibition @ 10 uM [%]
CC1=CC2=NC(=O)/C(=C\c3ccc(-c4ccccc4Cl)o3)C(=N)N2O1 | -1.65
O=C1/C(=C/c2ccc3nccnc3c2)CCC1C1CCCC1 (stereo not shown) | 66.2
CN1CCN(C(=O)Cn2ncc3c4ccccc4n(C)c3c2=O)CC1 | 1.41
COCCN1C(=O)/C(=C/c2ccccc2)S/C1=N\c1ccccc1 | -4.21
CC(=O)c1ccc(N2CCN(Cc3ccc(C)cc3C)CC2)cc1 | -5.11
CCc1ccc(C2CC(=O)N3CN(Cc4ccco4)CSC3=C2C#N)cc1 (stereo not shown) | 33.6
Cc1c(CNC2CCCc3ccccc32)c(C(=O)O)c(C)n1Cc1ccc(F)cc1 (stereo not shown) | -5.49
Cc1ccc(C)c(-c2csc(Nc3ccc(C)c(Cl)c3)n2)c1 | 0.912
CCN(CC)CCCNc1cnnc2c(Cl)cccc12 | -4.4
COCCNC(=O)c1noc2c1COc1ccccc1-2 | 60
Sc1nnc2[nH]c3ccccc3c2n1 | 56.9
CCN1CCc2c(sc3nc(S)nc(N)c23)C1 | 42.8
Cn1nc(C(=O)NCc2ccco2)c2c1-c1ccccc1SC2 | 30.8
COc1ccccc1CNC(=O)Cn1nc(C)n2c(cc3c(OC)cccc32)c1=O | -3.47
COc1ccc(C2CC(=O)N3CN(Cc4cccnc4)CSC3=C2C#N)cc1 (stereo not shown) | 46.3
CCn1c(C(=O)N2CCC(C(=O)NCCC(C)C)CC2)cc2sccc21 | 92.1
NC(=O)c1sc2nc(N3CCOCC3)c3c(c2c1N)CCCC3 | 50.2
CCCc1nc2ccccc2n1Cc1ccccc1OC | 0.913
COCCNc1nc2c(S(=O)(=O)c3ccccc3)nnn2c2ccsc12 | -0.256
CCOc1ccc(C(=O)CCN(C)CC(=O)O)cc1 | 89.9
N#Cc1c(-c2ccccc2)cc(C(F)(F)F)nc1S | 76.9
Cn1c(=O)c2c(nc(CN3CCc4ccccc4C3)n2Cc2ccccc2)n(C)c1=O | -0.499
CCOc1ccc(C(=O)CCNC(C(=O)O)C(C)CC)cc1 (stereo not shown) | 71
Sc1nc(-c2ccccc2)cn1-c1ccccc1 | 37.1
CCOc1cc(C2c3c(oc4ccccc4c3=O)C(=O)N2c2nc(C)c(C(=O)OC)s2)ccc1O (stereo not shown) | 69.6

SMILES | % Inhibition @ 10 uM [%]
N=C1S/C(=C\c2c[nH]nc2-c2ccccc2)C(=O)N1c1nccs1 | 11.2
CCOc1cc(C2CC(=O)N3CN(Cc4ccccc4)CSC3=C2C#N)ccc1O (stereo not shown) | 19.8
COc1ccc(C2=NN(CCc3ccccn3)C(=O)C2)cc1 | -4.06
Cn1ccc(C(=O)Nc2sc3c(c2C(N)=O)CCCCC3)n1 | 47
CCCC(=O)n1nc2c3c(cccc31)C(=O)c1ccccc1-2 | -2.75
O=C(COc1ccccc1)NC(Cc1c[nH]c2ccccc12)C(=O)O (stereo not shown) | 10.2
Cc1ccc(-c2noc(CCC(=O)NCc3ccc(F)cc3Cl)n2)cc1 | -0.999
N#CCCN1CCN(C2=NC(=O)/C(=C\c3ccc(-c4ccc(Cl)cc4)o3)S2)CC1 | -2.8
CCn1cc2c(n1)-c1c(oc(C(=O)NCc3cccc(Br)c3)c1C)CC2 | 13.8
O=C(O)CCC(=O)Nc1ccc(S(=O)(=O)NC2CCCCC2)cc1 | 1.49
COc1ccc2nc3sc(C(=O)NCCCN4CCCC4=O)cc3cc2c1 | 84.6
Cc1ccc(OC(C)C(=O)N(Cc2ccccc2)C2CCS(=O)(=O)C2)cc1C (stereo not shown) | 0.561
CCOC(=O)/C=C(\C)N1N=C2c3ccc(OC)cc3CCC2C1c1ccc(F)cc1 (stereo not shown) | -1.77
Cc1ccc(-c2nc3c4ccccc4nc(S)n3n2)cc1 | -7.62
COCCCNC(=O)c1noc2c1COc1ccc(C)cc1-2 | 5.1
O=C(NCC1(c2ccccc2)CCCC1)c1noc2c1COc1ccccc1-2 | 47.2
CCOC(=O)c1cnn(C(C)(C)C)c1C1CCN(C(=O)OC(C)(C)C)CC1 | -2.83
COCCN1C(=O)c2ccccc2C(C(=O)Nc2ccc(Cl)cn2)C1c1cccs1 (stereo not shown) | 4.33
Cc1ccc(C(C)C)c(OCC(O)CN2CC(C)OC(C)C2)c1 (stereo not shown) | -1.15
CCOC(=O)C1=NNC2C(=O)N(c3ccc(F)cc3)C(=O)C12 (stereo not shown) | -5.48
CN(C)CCN(Cc1ccccc1)c1ncnc2onc(-c3ccc(F)cc3)c12 | -2.52
COc1ccccc1CNC(=O)Nc1cn(CC(C)C)c(=O)c2ccccc12 | -4.21
Cc1nc2scc(C)n2c(=O)c1S(=O)(=O)NC1CCCCCCC1 | 72.2
Cc1ccc(S(=O)(=O)c2cc3c(=O)n4ccccc4nc3n(C)c2=N)cc1 | 57.9
COc1ccc(-c2nc(CSc3nnc(C)n4c3cc3oc(C)cc34)c(C)o2)cc1 | 3.61

SMILES | % Inhibition @ 10 uM [%]
CCOC(=O)c1sc(C)c2c(O)nc(-c3ccccc3)nc12 | -1.47
CCOC(=O)c1c(NC(=O)C23CC4CC(CC(C4)C2)C3)sc2c1CCCC2 | -1.36
COc1ccc2nc3sc(C(=O)N4CCN(C)CC4)cc3cc2c1 | -5.06
COc1ccc(C2CC(=O)N3CN(C(C)c4ccccc4)CSC3=C2C#N)cc1OC (stereo not shown) | 28
CCOc1ccc(-c2cn(-c3ccccc3F)c(S)n2)cc1 | 56.2
O=C(NC1CCCCC1)C1CC(c2ccccc2F)=NO1 (stereo not shown) | 7.39
CC1CC(C)CN(CCCNC(=O)Cn2ncn3nc(-c4cccs4)cc3c2=O)C1 (stereo not shown) | 2.27
COc1ccc2c(c1)cc1c(=O)n(CC(=O)NCc3cccc(OC)c3OC)nc(C)n12 | 99.1
Cc1nc2c(C(=O)n3ccnc3)cnn2c(C)c1Cc1ccccc1Cl | -0.406
CCOc1ccc(Nc2nc(-c3cccs3)cs2)cc1 | -1.37
Cc1ccc2nc3c(cc(C(=O)NCC4CCCO4)c(=N)n3C3CCCCC3)c(=O)n2c1 (stereo not shown) | 3.6
COc1cc(-c2cc(NC(=O)c3noc4c3COc3ccccc3-4)on2)cc(OC)c1OC | 4.86
CCC1CCC(NCc2ccncc2)CC1 (stereo not shown) | -3.42
COc1ccc2c(c1)CCC1C2=NN(/C(C)=C/C(C)=O)C1c1ccc([N+](=O)[O-])cc1 (stereo not shown) | 4.54
Cc1sc(NC(=O)COc2ccc(Cl)cc2Cl)c(C#N)c1C | 1.25
Cc1nn(-c2ccccc2)c2sc(C(N)=O)cc12 | 6.83
N#Cc1c(C(F)(F)F)cc(-c2cccs2)nc1SCC(=O)Nc1ccc(C(N)=O)cc1 | -7.55
Cc1nc2c(nc(C)n2-c2ccccc2)s1 | 2.92
Cc1ccc(NC(=O)CN2C(=O)S/C(=C\c3ccccc3C)C2=O)cc1 | -5.4
O=C(CCN1C(=O)c2ccccc2C1=O)NCC1CCCO1 (stereo not shown) | -0.349
COc1cc(C2C(C#N)=C(N)SC(N)=C2C#N)ccc1O | 28.3
Cc1ccc(/C=C(\C#N)C(N)=S)o1 | 79.5
O=C1CN(S(=O)(=O)c2ccccc2)CCN1S(=O)(=O)c1ccccc1 | 60.8
CN(CC(=O)NCc1cccs1)S(=O)(=O)c1ccc2[nH]c(-c3ccccc3)nc2c1 | 3.88
Cc1nc2c(c(C)nn2-c2ccccc2)c(C)c1CCC(=O)NCCC(C)C | 2.57

SMILES | % Inhibition @ 10 uM [%]
Oc1cc(-c2ccccc2)nc2nc(Cc3ccccc3)nn12 | 0.795
CN(C1CCCCC1)S(=O)(=O)c1ccc(C(=O)Nc2nc(-c3ccccn3)cs2)cc1 | -1.4
Cc1cc(C(F)(F)F)c(C#N)c(SCc2ccccc2)n1 | 2.23
CCn1c(S)nc2c(=O)oc3ccccc3c21 | 14
COc1ccccc1-c1coc2cc(OCC(=O)O)ccc2c1=O | -1.92
CCNc1nc(-c2ccccc2)cs1 | 89.1
C=C(C)CSc1nc(N)c2c3c(sc2n1)CCC3 | 4.37
CCOc1ccc(C2CC(=O)N3CN(C)CSC3=C2C#N)cc1OC (stereo not shown) | 47.5
CCC1CCC(NCCN(C)C)CC1 (stereo not shown) | -3.42
CC(=O)Nc1ccc(Nc2nc(-c3c(C)nc4cc(C)ccn34)cs2)cc1 | 25.6
COc1ccc(CCNC(=O)c2noc3c2COc2ccc(C)cc2-3)cc1OC | -4.07
CCN1CCN(C(=O)C2CC(c3ccc(OC)cc3)=NO2)CC1 (stereo not shown) | 1.62
CCOC(=O)N1CCN(C(=O)Cc2c(C(=O)O)n(C)c3ccccc23)CC1 | 2.84
Nc1ncnc2c1nc(S(=O)(=O)O)n2Cc1ccccc1 | -1.69
CCOC(=O)C1=C(CN2CCC3(CC2)OCCO3)NC(=O)NC1c1cccc(OC)c1OC (stereo not shown) | 93
Cn1cc(CCC(=O)NCc2ccccn2)c2ccccc21 | 3.28
C=C(C)COc1ccc2cc(-c3nc4ccccc4s3)c(=O)oc2c1 | 6.22
Cc1cc(C(F)(F)F)c(C#N)c(S)n1 | 82.2
Cc1cc(C)c(S(=O)(=O)N2CCCc3ccccc32)c(C)c1 | 1.83
CCn1c(=S)[nH]c2sc3c(c2c1=O)CCCC3 | 42.2
CCCC1CCc2c(sc(NC(=O)C3CCCO3)c2C(N)=O)C1 (stereo not shown) | 1.57
CCOc1ccc(-c2cn3ncsc3n2)cc1 | 2.41
